Laboratory results published in the supplement of paper PMC10849652.
The full data set covers some 7,900 targets. This sample favours those with a hit. About 0.6% of all pairs of compound and target were hits. A number with no mark means an inactive call.

Tests used:
Experiment in all cases: log2 fold change, soluble protein after heating vs DMSO (PISA); higher = thermal stabilisation; K562 cells, 10 uM, 30 min; active = over 0.2 and 3.5 SD of the protein, either way, in both replicates (recomputed)
ZC3H8 = ZC3H8 (UniProt Q8N5P1)
Summary of the method: (§1)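 Thermal stability values are relative to control samples and come from duplicates. They are expressed as log2 fold changes. For measurement, K562 cells (2×10^6 cells/mL) received 10 μM compound for 30 min, and aliquots were heated for 3 min over 48°C-58°C, pooled, and extracted at 4°C in PBS with 0.5% NP-40. Soluble protein, the supernatant after 21,000xg for 90 min, was quantified by TMTpro 16plex LC-MS/MS with equalised channel sums.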

ZC3HC1 = ZC3HC1 (UniProt Q86WB0)
Summary of the method: as §1

ZCCHC9 = ZCCHC9 (UniProt Q8N567)
Summary of the method: as §1

ZDHHC17 = ZDHHC17 (UniProt Q8IUH5)
Summary of the method: as §1

ZDHHC20 = ZDHHC20 (UniProt Q5W0Z9)
Summary of the method: as §1

ZDHHC5 = ZDHHC5 (UniProt Q9C0B5)
Summary of the method: as §1

ZDHHC7 isoform 2 = ZDHHC7 isoform 2 (UniProt Q9NXF8)
Summary of the method: as §1

ZDHHC8 isoform 3 = ZDHHC8 isoform 3 (UniProt Q9ULC8)
Summary of the method: as §1

ZDHHC5, sequence (Q9C0B5 whole entry, looked up): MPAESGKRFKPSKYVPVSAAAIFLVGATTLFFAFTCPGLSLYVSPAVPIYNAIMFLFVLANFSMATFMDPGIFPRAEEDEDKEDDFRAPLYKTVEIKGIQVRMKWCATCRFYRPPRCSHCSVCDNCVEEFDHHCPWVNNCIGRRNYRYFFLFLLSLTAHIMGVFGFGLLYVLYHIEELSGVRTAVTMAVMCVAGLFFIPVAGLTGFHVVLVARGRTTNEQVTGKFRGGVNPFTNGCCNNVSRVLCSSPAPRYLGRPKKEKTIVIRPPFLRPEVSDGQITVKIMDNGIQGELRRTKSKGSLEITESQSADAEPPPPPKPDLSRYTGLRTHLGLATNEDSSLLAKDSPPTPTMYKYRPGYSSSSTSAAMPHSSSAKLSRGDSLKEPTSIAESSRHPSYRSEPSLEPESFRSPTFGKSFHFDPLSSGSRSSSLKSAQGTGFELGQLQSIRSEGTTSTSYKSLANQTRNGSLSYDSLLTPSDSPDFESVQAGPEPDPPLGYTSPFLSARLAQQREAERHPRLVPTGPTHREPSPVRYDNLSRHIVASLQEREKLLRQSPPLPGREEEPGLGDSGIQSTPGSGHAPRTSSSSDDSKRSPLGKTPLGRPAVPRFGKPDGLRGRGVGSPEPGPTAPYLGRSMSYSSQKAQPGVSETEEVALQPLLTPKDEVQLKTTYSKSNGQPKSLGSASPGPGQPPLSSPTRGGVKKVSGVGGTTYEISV
ZCCHC9, sequence (Q8N567 whole entry, looked up): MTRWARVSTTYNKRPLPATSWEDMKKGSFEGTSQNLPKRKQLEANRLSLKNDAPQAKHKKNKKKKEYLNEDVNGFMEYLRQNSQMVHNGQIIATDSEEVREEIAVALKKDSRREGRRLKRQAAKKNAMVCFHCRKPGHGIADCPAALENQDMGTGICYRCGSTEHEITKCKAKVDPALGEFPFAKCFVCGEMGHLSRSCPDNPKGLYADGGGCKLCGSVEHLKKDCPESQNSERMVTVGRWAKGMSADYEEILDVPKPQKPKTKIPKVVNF
ZC3H8, sequence (Q8N5P1 whole entry, looked up): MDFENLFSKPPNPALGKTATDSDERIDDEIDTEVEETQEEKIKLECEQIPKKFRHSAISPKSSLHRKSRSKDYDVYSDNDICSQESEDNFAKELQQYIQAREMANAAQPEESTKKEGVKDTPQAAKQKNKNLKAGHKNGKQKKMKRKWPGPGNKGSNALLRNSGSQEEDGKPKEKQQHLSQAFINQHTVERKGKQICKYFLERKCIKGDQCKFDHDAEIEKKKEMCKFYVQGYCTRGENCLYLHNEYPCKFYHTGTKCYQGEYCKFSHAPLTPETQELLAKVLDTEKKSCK
ZDHHC17, sequence (Q8IUH5 whole entry, looked up): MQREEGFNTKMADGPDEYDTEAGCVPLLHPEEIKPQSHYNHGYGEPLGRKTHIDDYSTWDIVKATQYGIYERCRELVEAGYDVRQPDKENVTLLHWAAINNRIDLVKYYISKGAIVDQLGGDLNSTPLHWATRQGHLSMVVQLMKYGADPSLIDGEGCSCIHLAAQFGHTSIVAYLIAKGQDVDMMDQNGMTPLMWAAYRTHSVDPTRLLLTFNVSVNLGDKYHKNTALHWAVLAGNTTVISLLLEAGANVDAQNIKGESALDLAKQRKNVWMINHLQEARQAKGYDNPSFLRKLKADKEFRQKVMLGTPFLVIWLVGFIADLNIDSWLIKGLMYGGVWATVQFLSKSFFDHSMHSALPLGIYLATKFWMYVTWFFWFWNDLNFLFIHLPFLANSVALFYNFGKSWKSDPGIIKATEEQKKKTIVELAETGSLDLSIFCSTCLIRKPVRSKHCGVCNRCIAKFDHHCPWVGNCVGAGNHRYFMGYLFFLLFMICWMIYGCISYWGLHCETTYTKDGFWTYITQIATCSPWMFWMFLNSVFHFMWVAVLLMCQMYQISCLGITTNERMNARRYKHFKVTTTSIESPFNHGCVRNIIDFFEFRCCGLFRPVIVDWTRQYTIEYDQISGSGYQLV
ZDHHC20, sequence (Q5W0Z9 whole entry, looked up): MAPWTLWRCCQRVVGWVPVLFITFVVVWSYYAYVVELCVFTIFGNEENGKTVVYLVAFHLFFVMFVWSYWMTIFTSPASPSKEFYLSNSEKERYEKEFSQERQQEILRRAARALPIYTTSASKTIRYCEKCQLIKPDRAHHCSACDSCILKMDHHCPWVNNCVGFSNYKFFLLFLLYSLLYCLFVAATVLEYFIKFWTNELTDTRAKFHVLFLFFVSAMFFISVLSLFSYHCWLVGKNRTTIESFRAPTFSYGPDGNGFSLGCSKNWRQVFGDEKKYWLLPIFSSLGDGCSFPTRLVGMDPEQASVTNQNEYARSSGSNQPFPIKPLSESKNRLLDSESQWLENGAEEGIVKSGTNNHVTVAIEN
ZDHHC7 isoform 2, sequence (Q9NXF8 whole entry, looked up, canonical isoform): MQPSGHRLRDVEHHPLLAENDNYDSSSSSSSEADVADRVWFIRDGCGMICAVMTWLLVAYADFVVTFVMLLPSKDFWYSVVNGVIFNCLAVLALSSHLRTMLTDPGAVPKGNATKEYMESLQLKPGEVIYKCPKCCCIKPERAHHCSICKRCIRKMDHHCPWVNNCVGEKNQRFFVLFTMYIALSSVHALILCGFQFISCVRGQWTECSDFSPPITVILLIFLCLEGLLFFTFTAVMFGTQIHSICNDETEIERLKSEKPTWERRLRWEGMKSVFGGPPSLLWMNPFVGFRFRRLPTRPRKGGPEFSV
ZDHHC8 isoform 3, sequence (Q9ULC8 whole entry, looked up, canonical isoform): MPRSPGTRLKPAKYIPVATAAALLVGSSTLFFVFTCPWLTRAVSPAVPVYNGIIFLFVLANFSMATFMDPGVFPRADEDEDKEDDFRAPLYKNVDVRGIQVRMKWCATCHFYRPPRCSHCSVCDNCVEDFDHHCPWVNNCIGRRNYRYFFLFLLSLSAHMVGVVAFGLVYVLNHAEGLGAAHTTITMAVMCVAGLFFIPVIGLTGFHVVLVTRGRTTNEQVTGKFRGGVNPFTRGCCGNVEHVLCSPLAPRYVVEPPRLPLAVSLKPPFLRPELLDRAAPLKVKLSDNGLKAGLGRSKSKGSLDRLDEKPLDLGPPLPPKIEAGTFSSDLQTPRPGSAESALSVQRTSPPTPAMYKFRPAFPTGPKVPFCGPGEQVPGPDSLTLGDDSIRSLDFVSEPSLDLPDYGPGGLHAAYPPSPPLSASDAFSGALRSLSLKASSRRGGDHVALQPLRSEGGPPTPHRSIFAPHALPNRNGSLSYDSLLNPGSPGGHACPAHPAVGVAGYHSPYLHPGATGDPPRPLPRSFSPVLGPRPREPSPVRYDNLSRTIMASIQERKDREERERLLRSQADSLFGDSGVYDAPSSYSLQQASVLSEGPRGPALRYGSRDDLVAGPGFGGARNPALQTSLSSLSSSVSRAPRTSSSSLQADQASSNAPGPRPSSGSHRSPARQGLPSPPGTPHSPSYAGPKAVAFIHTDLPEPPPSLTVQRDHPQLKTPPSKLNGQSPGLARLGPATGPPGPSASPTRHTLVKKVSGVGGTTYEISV
ZC3HC1, sequence (Q86WB0 whole entry, looked up): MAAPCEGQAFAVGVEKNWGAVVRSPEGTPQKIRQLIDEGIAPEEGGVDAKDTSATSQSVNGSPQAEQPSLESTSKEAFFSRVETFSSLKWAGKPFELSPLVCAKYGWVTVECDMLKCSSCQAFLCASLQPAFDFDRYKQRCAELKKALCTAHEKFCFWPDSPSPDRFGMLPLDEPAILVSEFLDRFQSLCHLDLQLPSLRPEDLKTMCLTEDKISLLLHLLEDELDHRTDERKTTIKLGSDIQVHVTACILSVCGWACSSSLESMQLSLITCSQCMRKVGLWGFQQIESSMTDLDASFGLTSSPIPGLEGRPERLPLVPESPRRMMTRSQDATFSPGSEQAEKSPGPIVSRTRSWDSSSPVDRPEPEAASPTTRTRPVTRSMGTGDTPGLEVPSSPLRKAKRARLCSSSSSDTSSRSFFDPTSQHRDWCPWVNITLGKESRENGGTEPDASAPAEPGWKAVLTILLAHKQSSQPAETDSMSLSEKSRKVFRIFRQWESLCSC

Compound | log2 fold change (ZC3H8) | log2 fold change (ZC3HC1) | log2 fold change (ZCCHC9) | log2 fold change (ZDHHC17) | log2 fold change (ZDHHC20) | log2 fold change (ZDHHC5) | log2 fold change (ZDHHC7 isoform 2) | log2 fold change (ZDHHC8 isoform 3)
COc1cc(C(=O)O)ccc1NC(=O)[C@@H]1N[C@@H](CC(C)(C)C)[C@](C#N)(c2ccc(Cl)cc2F)[C@H]1c1cccc(Cl)c1F [idasanutlin] | 0.109 | -0.012 | 0.139 | -0.048 | -0.014 | -0.111 | -0.013 | 
Oc1cc(-c2nc(-c3ccccc3)[nH]c2-c2ccncc2)ccc1Cl | -0.076 | 0.024 | -0.271 | 0.002 | -0.232 | 0.01 | 0.026 | 
Cc1ccc2c(=O)c3ccccc3n(CCCN)c2c1C | -0.277 | -0.091 | -0.187 | 0.037 | 0.028 | 0.08 | 0.005 | 0.02
Cn1c2cc(S(C)=O)sc2c2cnn(Cc3cccc(N)c3)c(=O)c21 (stereo unspecified) | 0.127 | -0.135 |  | -0.027 | 0.084 | -0.049 | 0.02 | 0.121
O=C(Nc1cccc(Nc2ncc(Br)c(NCCc3cnc[nH]3)n2)c1)N1CCCC1 | 0.038 | -0.078 | 0.08 | 0.011 | -0.025 | -0.076 | 0.028 | 0.06
COc1ccc(Cn2ccc3ccc(C(=O)NO)cc32)cc1 | -0.128 | 0.13 | -0.05 | 0.137 | -0.034 | -0.01 | -0.022 | 0.07
Cc1cn(-c2cc(NC(=O)c3ccc(C)c(Nc4nccc(-c5cccnc5)n4)c3)cc(C(F)(F)F)c2)cn1 [nilotinib] | 0.016 | -0.052 | -0.046 | -0.004 | 0.016 | 0.091 | 0.104 | 0.086
Cc1ncc(-c2ccnc(Nc3ccc(S(C)(=O)=O)cc3)n2)n1C(C)C | 0.036 | -0.01 | 0.005 | -0.022 | 0.022 | -0.009 | 0.059 | -0.014
CN1CCc2c(c3ccccc3n2Cc2ccc(C(=O)NO)cc2)C1 [Tubastatin A] | -0.034 | 0.07 | 0.103 | -0.012 | 0.02 | 0.051 | -0.003 | 0.058
Cc1cccc(-c2[nH]c(C(C)(C)C)nc2-c2ccc3nccnc3c2)n1 | -0.176 | 0.119 | -0.133 | -0.095 | -0.007 | -0.013 | 0.335 | -0.03
Cc1ccc(NC(=O)c2ccc(CN3CC[C@H](N(C)C)C3)c(C(F)(F)F)c2)cc1Nc1nccc(-c2cncnc2)n1 [bafetinib] | 0.052 | 0.018 | 0.144 | -0.007 | 0.104 | 0 |  | -0.03
Cn1cc(-c2ccc3c(c2)CCN3C(=O)Cc2cccc(C(F)(F)F)c2)c2c(N)ncnc21 | -0.084 | 0.014 | -0.074 | 0.018 | -0.036 | -0.02 | -0.088 | 
CCN(CCCOc1ccc2c(Nc3cc(CC(=O)Nc4cccc(F)c4)[nH]n3)ncnc2c1)CCOP(=O)(O)O [barasertib] | -0.075 | 0.108 | -0.094 | 0.067 | 0.022 | -0.001 |  | 0.028
C=CC(=O)N1CCC[C@@H](n2nc(-c3ccc(Oc4ccccc4)cc3)c3c(N)ncnc32)C1 [ibrutinib] | 0.03 | -0.041 | 0.06 | -0.029 | -0.004 | 0.02 |  | 0.043
CC1=C(C(=O)Nc2cc3cn[nH]c3cc2F)C(c2ccc(C(F)(F)F)cc2)CC(=O)N1 (stereo unspecified) | -0.072 | 0.057 | 0.012 | -0.013 | 0.047 | 0.022 | 0.114 | -0.083
C[C@@H](Oc1cc(-c2cnn(C3CCNCC3)c2)cnc1N)c1c(Cl)ccc(F)c1Cl [crizotinib] | 0.089 | -0.109 | 0.032 | -0.064 | 0.017 | 0.075 | -0.131 | -0.187

Compound | log2 fold change (ZC3H8) | log2 fold change (ZC3HC1) | log2 fold change (ZCCHC9) | log2 fold change (ZDHHC17) | log2 fold change (ZDHHC20) | log2 fold change (ZDHHC5) | log2 fold change (ZDHHC7 isoform 2) | log2 fold change (ZDHHC8 isoform 3)
C[C@H](Nc1ncnc2nc[nH]c12)c1cc2cccc(Cl)c2c(=O)n1-c1ccccc1 [duvelisib] | -0.126 | -0.002 |  | 0.036 | 0.04 | -0.044 | 0.082 | -0.038
Cc1cc(Nc2cc(N3CCN(C)CC3)nc(Sc3ccc(NC(=O)C4CC4)cc3)n2)n[nH]1 [tozasertib] | 0.058 | 0.047 | 0.04 | -0.02 | 0.006 | -0.057 | -0.04 | -0.041
Cc1nc(Nc2ncc(C(=O)Nc3c(C)cccc3Cl)s2)cc(N2CCN(CCO)CC2)n1 [dasatinib] | 0.123 | -0.214 |  | -0.002 | -0.163 | 0.019 | -0.063 | -0.112
CC(C)N(C[C@H]1O[C@@H](n2cnc3c(N)ncnc32)[C@H](O)[C@@H]1O)[C@H]1C[C@@H](CCc2nc3cc(C(C)(C)C)ccc3[nH]2)C1 [pinometostat] | 0.017 | -0.005 | 0.187 | 0.053 | 0.025 | -0.02 | -0.024 | 0.026
Cc1cc(SCc2sc(-c3ccc(C(F)(F)F)cc3)nc2C)ccc1OCC(=O)O | -0.039 | 0.199 |  | -0.04 | -0.249 | -0.03 | -0.075 | 0.031
CN(CCOc1ccc(C[C@@H]2SC(=O)NC2=O)cc1)c1ccccn1 (racemic) [rosiglitazone] | -0.171 | 0.086 | -0.131 | 0.052 | 0.059 | -0.016 |  | 0.038
CNc1nc(-c2ccc3c(N)n[nH]c3c2)cc(N2C[C@@H](C(=O)NC3CCCCC3)CC[C@H]2C)n1 | 0.012 | 0.104 |  | 0.017 | 0.121 | 0.011 | -0.03 | 0
CC[C@H](C)n1cc(C)c2c(C(=O)NCc3c(C)cc(C)[nH]c3=O)cc(-c3ccc(N4CCNCC4)nc3)cc21 | -0.012 | 0.164 | 0.013 | -0.022 | -0.046 | -0.052 | -0.099 | -0.064
Cc1nc(Nc2n[nH]c3c2CN(C(=O)N[C@H](CN(C)C)c2ccccc2)C3(C)C)c2sccc2n1 | 0.081 | -0.103 | 0.159 | -0.012 | -0.02 | -0.037 | 0.046 | 0.013
O=C(Nc1nc2ccccc2n1CCN1CCOCC1)c1cccc([N+](=O)[O-])c1 [IRAK-1-4 Inhibitor I] | -0.098 | -0.017 | -0.085 | -0.008 | -0.044 | -0.043 | 0 | -0.049
COc1cc2ncnc(Nc3ccc(F)c(Cl)c3)c2cc1OCCCN1CCOCC1 [gefitinib] | 0.021 | 0.004 | -0.062 | 0.04 | -0.067 | 0.031 | 0.062 | 0.023
CN1CC[C@H](c2c(O)cc(O)c3c(=O)cc(-c4ccccc4Cl)oc23)[C@H](O)C1 [alvocidib] | 0.189 | -0.318 | 0.321 | -0.027 | -0.016 | -0.038 | 0.077 | 
Cc1ccc(-n2nc(C(C)(C)C)cc2NC(=O)Nc2ccc(OCCN3CCOCC3)c3ccccc23)cc1 [doramapimod] | 0.038 | -0.056 | 0.169 | 0.264 (active) | -0.025 | 0.027 | 0.113 | 0.359
O=C1NC(=O)/C(=C\c2ccc3nccnc3c2)S1 | 0.044 | 0.021 | -0.015 | 0.11 | 0.095 | 0.007 |  | -0.002
NC1(Cc2ccc(Cl)cc2)CCN(c2ncnc3[nH]ccc23)CC1 | -0.01 | 0.019 | -0.1 | 0.022 | 0.059 | 0.071 | 0 | 0.063
CN1CCN(CCOc2cc(OC3CCOCC3)c3c(Nc4c(Cl)ccc5c4OCO5)ncnc3c2)CC1 [saracatinib] | 0.088 | 0.024 |  | -0.009 | -0.045 | 0.034 | 0.034 | 0.188
